The list is not random: actives were taken first. Their share in the collection is about 19%.
HT1080-NT tox = kills 2HG-producing HT-1080-NT fibrosarcoma cells. Potency, µM (highest dose often 46.1 µM), for inactives: at the top dose activity, negative = less viability, most hits filed as cytotoxic. HT-1080-NT fibrosarcoma viability, CellTiter-Glo ATP luminescence, 48 h. AID 686970. actives 1.6% (n = 360,000);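 also: NT is the 2HG producing partner of a matched IDH1 knockdown line; potency is read from the fitted curve at half-maximal effect; 0% = DMSO-treated cells and -100% = media-only wells without cells; nearly all actives have a fitted effect of over 55% in size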
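HT-1080-NT fibrosarcoma cells (2HG-overproducing), 750 cells/well in RPMI with 5% FBS, dosed after 2 h and incubated 48 h at 37C. CellTiter-Glo luminescence normalized to DMSO and no-cell wells; concentration-response curves fitted and classed.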
HT1080 IDH1KD tx = toxicity to HT-1080 IDH1 knockdown cells (counter line); HT-1080 IDH1 knockdown viability, ATP luminescence, 48 h; Potency, µM (top dose mostly 46.1 µM), without a hit: at the highest dose activity, negative = toxicity, most hits filed as cytotoxic; actives 2% (n = 360,000); AID 686971;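 also: potency is read from the fitted curve at half-maximal effect; 0% = DMSO wells and -100% = cell-free medium wells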
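Knockdown cells (IDH1KD HT-1080) received compounds 2 h after plating at 750 cells/well and were kept 48 h at 37 °C in 5% FBS RPMI. A CellTiter-Glo luminescence read gave % activity for curve fitting.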
TDP1 cell CPT = DT40-hTDP1 cell growth loss with CPT; actives 12% (n = 420,000); Potency, µM (highest dose often 46.2 µM), for inactives: at the highest dose activity change, negative = growth inhibition, usual class: inhibitors; chicken DT40 Tdp1-/-;hTDP1 cells + 20 nM CPT, ATP luminescence, 48 h; also: potency is read from the fitted curve at half-maximal effect; nearly all actives have a fitted effect of over 55% in size
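Cell growth measured by CellTiter-Glo luminescence after a minimum 48 h, 37 C compound exposure with 20 nM CPT in Tdp1-knockout DT40 cells stably expressing hTDP1, seeded 400/well; qHTS titration format.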
IL1B secr inh = blocks inflammasome-driven IL-1 beta release | THP-1 LPS/ATP IL-1B secretion, AlphaLISA, 16 h; hits give low values | activity change, % at 57.5 µM | actives 4.7% (n = 360,000); in the data active = activity change below about -50%; inconclusive = mostly about -30% to -49%
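Secreted IL-1B measured by AlphaLISA bead assay after 16 h compound exposure of THP-1 cells; compounds (final up to 57.5 uM) added 1 h before LPS (250 ng/mL) and ATP (1.25 mM) stimulation; lower signal means less secretion.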
DT40 TDP1 no CPT = qHTS for Inhibitors of human tyrosyl-DNA phosphodiesterase 1 (TDP1): qHTS in cells in absence of CPT; actives 15% (n = 420,000); DT40 Tdp1-/- hTDP1 cells, no CPT, ATP luminescence, 48 h; Potency, µM (top dose mostly 46.2 µM), for the others: at the top dose activity change, negative = growth inhibition, most hits filed as inhibitors; AID 686978, 2013; also: potency is read from the fitted curve at half-maximal effect; nearly all actives have a fitted effect of over 55% in size
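Stably hTDP1-transfected Tdp1-null chicken DT40 cells were treated with library compounds minus camptothecin and grown for at least 48 hr at 37 °C, after which cellular ATP was quantified by luminescence.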
The depositor's hits bear a star; i = inactive; ? = inconclusive; . = no result shown; [ ] = another dose, or the depositor's remark. Unless noted, calls follow the shape of the dose curve; as a rule, active = well fitted curve in the direction sought with a large enough effect; inconclusive = small, poorly fitted or top-dose-only effect, or another doubt; inactive = no such curve, though single readings can be large; an effect the other way counts as inactive or inconclusive. Unless noted, % is scaled to controls: 0 for no effect and ±100 for the full control effect.

SMILES | HT1080-NT tox | HT1080 IDH1KD tx | TDP1 cell CPT | IL1B secr inh | DT40 TDP1 no CPT
CCn1cc(C(=O)O)c(=O)c2cc(F)c(N3CCN(S(=O)(=O)c4ccc(NC(C)=O)cc4)CC3)cc21 | -1% | 6% | -27% | 0 | ?
CCCCNC(=O)c1nn(-c2ccc(C)cc2)c(=O)c2c1c1ccccc1n2C | . | . | 8.2µM* | . | 2.6µM*
COc1ccc(C(=O)c2ccc(OC)c(OC)c2)cc1OC | 0% | -7% | ? | 0 | ?
CCn1c(COc2ccc(OC)cc2)nc2ccccc21 | -1% | -18% | -5% | -15 | ?
COc1ccc(NC(=O)CN2C(=O)COc3ccc(S(=O)(=O)N4CCCCC4)cc32)cc1Cl | . | . | ? | . | 15µM*
CCc1cc(-c2n[nH]c(=S)n2Cc2ccccc2)cs1 | 8% | 10% | 9% | 14 | ?
O=C1N[C@@H](c2ccccc2)COC(=O)[C@@H](Cc2ccc(F)cc2)C/C=C\C[C@@H]1CC(=O)N(CCO)Cc1ccccc1 | -12% | -3% | 15µM* | -18 | 13µM*
Cc1ccc(OCC(=O)NNC(=S)NC(=O)c2ccc(Br)o2)c(C)c1 | 12% | 15% | ? | 28 | 13µM*
COc1cc(OC)c(OC)cc1CN1CCc2nc(Nc3ccc4c(c3)OCCO4)ncc2C1 | . | . | 16µM* | . | ?
CC(=O)NNc1nc(-c2ccc(NC(C)=O)cc2)cs1 | -5% | -4% | -12% | -7 | 6%
CC(C)(C)c1ccc(C(=O)Nc2cccc(S(=O)(=O)NC3=NCCC3)c2)cc1 | -3% | -7% | ? | ? | 12µM*
Clc1ccc(-c2c[n+](Cc3ccc(Br)cc3)c3n2CCCCC3)cc1 | ? | ? | 2.6µM* | -62* | 2.6µM*
CCOC(=O)C1CCN(C(=O)COC(=O)/C=C/c2ccc([N+](=O)[O-])cc2)CC1 | -24% | 0% | ? | -1 | ?
CC(=O)Nc1ccc(S(=O)(=O)Nc2cccc(-c3csc(C)n3)c2)cc1 | -27% | ? | 21µM* | 38 | ?
CN(C(=O)CN1CCN(c2cc(-c3ccc(-c4ccccc4)cc3)ncn2)CC1)c1ccccc1 | 15µM* | 13µM* | 23µM* | -15 | ?
CCc1ccc2occ(CC(=O)Nc3c(C(=O)c4ccccc4)oc4ccccc34)c2c1 | . | . | -26% | . | ?
CC(C)Oc1cccc(C(=O)C2CCCN(S(C)(=O)=O)C2)c1 (stereo not drawn) | -1% | -1% | -5% | 31 | -20%
COc1cccc(CNC(=O)c2cc3c(C)nc4ccccc4c3o2)c1 | 0% | -16% | 23µM* | -14 | 18µM*
CCc1ccc(C(=O)NNC(=O)OC)cc1 | 20% | 5% | ? | 6 | 29µM*
CC1(C)CC(=O)c2cc(C(=O)Nc3ccccc3)c(=O)[nH]c2C1 | . | . | -24% | . | ?
Cc1cc2ccc3ccccc3c2cc1CN(C)C | 33µM* | 18µM* | ? | . | ?
Cc1ccc(-n2nc(C)c3c2OC(N)=C(C#N)C3c2ccc(F)cc2)cc1 (stereo not drawn) | -9% | 1% | ? | 5 | ?
COc1cc(-c2cc3nc(NC4CCCCC4)ccn3n2)cc(OC)c1OC | 18µM* | 16µM* | 16µM* | 9 | 10µM*
O=[N+]([O-])c1ccc(NC(=S)N2CCc3ccccc3C2)cc1 | -4% | 7% | -20% | -1 | ?
Cc1cccc[n+]1CC(=O)/C=C1\N(C)c2ccccc2C1(C)C | -13% | ? | 3.3µM* | 17 | 3.3µM*
SMILES | HT1080-NT tox | HT1080 IDH1KD tx | TDP1 cell CPT | IL1B secr inh | DT40 TDP1 no CPT
O=C(N/N=C/c1ccco1)c1cc(-c2ccc3ccccc3c2)n[nH]1 | ? | ? | 13µM* | -67* | 23µM*
O=C(O)C(=O)Nc1ncn[nH]1 | 7% | 7% | 10% | 19 | -28%
Cc1nc(-c2cccc(S(=O)(=O)N3CCCCC3)c2)cs1 | -5% | -3% | -14% | -89* | -26%
CN(C)CCCN(C(=O)c1ccc(S(=O)(=O)N2CCCCCC2)cc1)c1nc2ccc(F)cc2s1 | ? | ? | ? | -105* | ?
COCc1c(C(=O)N2CCN(Cc3c(F)cccc3Cl)CC2)oc2ccccc12 | -5% | -8% | ? | -29 | 21µM*
CN1CCN(c2nc(Nc3cccc(C(F)(F)F)c3)nc(N3CCOCC3)n2)CC1 | ? | ? | ? | -59* | ?
O=C(NCC(c1ccco1)N1CCN(c2ccccc2F)CC1)c1ccco1 (stereo not drawn) | 5% | 0% | -23% | -8 | ?
CCOc1ccccc1-n1nnc(-c2nc(-c3ccccc3)no2)c1N | . | . | 1% | . | -24%
C/C=C\C(=O)Nc1cccc(C2=NOC3(C2)C[C@@H](C(N)=O)N(C(=O)c2ccccc2)C3)c1 (stereo partly drawn) | 2% | -1% | -30% | -22 | -11%
CCCC1=C(C(=O)OCC)C(c2ccc(F)cc2)n2ncnc2N1 (stereo not drawn) | 5% | 3% | ? | 26 | ?
C/C(=N\NC(=S)NC(C)C)c1ccccc1 | 4% | -1% | ? | -6 | ?
COc1c2c(cc3c1C(c1c(O)c4ccccc4oc1=O)N(C)CC3)OCO2 (stereo not drawn) | . | . | -11%[9.04 µM] | . | 4%[9.04 µM]
O=C(Nc1ccc(-c2cscn2)cc1)C1CCCN(Cc2ccccc2)C1 (stereo not drawn) | ? | ? | ? | 15 | ?
O=C(COC(=O)c1ccc(O)cc1)Nc1ccc2c(c1)OCCO2 | -4% | -2% | 10µM* | 7 | 3.3µM*
C[C@H](NC(=O)c1ccccc1Cl)C(=O)NCCc1ccc(S(N)(=O)=O)cc1 | 13% | 15% | 0% | 14 | -8%
Cc1cccc(NCc2nnc3n2CCCCC3)c1C | . | . | -26% | . | ?
COc1ccc(CCNC(=O)c2cnn3ccccc23)c(OC)c1OC | 24% | 12% | ? | -2 | 23µM*
O=C(/C=C/c1ccccc1O)c1ccc(Cl)cc1 | -9% | -23% | 21µM* | ? | 23µM*

Bioassay records as filed in PubChem BioAssay.
